Data on 9 compounds can be found in PubChem BioAssay (EPA / NIEHS).

Structures are written as SMILES. Results filed as inconclusive are left out. The source made the active and inactive calls. Rule for the calls, unless noted: active = hit-call score of the fitted dose curve at least 0.9, where 1 is the maximum; inactive = score below 0.9.

The target of assay [1] is Oxysterols receptor LXR-beta (Homo sapiens) (UniProt P55055). The assay can be described thus: ATG_LXRb_TRANS: Attagene TRANS-FACTORIAL HepG2 Assay for human Liver X Receptor beta (LXRb) (AID 2282981; active = hit-call score of the fitted dose curve at least 0.9, where 1 is the maximum). As to conditions: HepG2 Attagene TRANS GAL4-LXRb reporter, mRNA. Put shortly: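 HepG2 cells transiently transfected with multiple reporter transcription units carrying chimeric NR-Gal4 proteins acting on GAL4-UAS reporters; compound exposure 24 h. Reporter mRNA quantified by RT-PCR, 6-FAM labelling, HpaI digestion and capillary electrophoresis; gain of signal versus DMSO.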
Sequence of Oxysterols receptor LXR-beta (Homo sapiens) (P55055 whole entry, looked up, the tested form may be a part): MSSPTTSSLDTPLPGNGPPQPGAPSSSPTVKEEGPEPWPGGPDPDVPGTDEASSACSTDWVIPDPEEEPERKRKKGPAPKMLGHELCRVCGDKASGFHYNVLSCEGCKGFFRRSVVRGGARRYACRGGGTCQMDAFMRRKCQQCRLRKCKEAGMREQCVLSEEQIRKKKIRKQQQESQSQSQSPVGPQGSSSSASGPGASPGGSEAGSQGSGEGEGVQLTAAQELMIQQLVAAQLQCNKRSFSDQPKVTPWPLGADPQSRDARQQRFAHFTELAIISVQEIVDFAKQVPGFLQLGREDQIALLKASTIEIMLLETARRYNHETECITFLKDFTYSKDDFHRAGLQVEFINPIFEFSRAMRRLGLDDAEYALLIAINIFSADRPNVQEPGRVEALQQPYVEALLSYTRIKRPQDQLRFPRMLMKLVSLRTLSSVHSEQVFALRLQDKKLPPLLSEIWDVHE

A short description of assay [2]: ATG_M_06_TRANS: Attagene TRANS-FACTORIAL HepG2 Assay for M06 Transcription Factor (Internal Marker) (AID 2282983; active = hit-call score of the fitted dose curve at least 0.9, where 1 is the maximum). As to conditions: HepG2 Attagene TRANS M06 internal marker reporter. Put shortly: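 HepG2 cells transiently transfected with multiplexed GAL4-UAS reporter transcription units; after 24 h compound exposure, reporter mRNA measured by RT-PCR, FAM-labelled primer extension, HpaI digestion and capillary electrophoresis. Gain-of-signal fitted versus DMSO baseline; background control readout.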

For assay [3], the target named is Nuclear receptor subfamily 4 group A member 2 (Homo sapiens) (UniProt P43354). Briefly: ATG_NURR1_TRANS: Attagene TRANS-FACTORIAL HepG2 Assay for human Nuclear Receptor Related Protein 1 (NURR1) (AID 2282985; active = hit-call score of the fitted dose curve at least 0.9, where 1 is the maximum). As to conditions: HepG2 Attagene TRANS reporter, mRNA readout. The gist of the method: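 HepG2 cells transiently transfected with GAL4-UAS reporter units and chimeric NR-Gal4 constructs; chemical exposure 24 h. Reporter mRNA quantified by RT-PCR, fluorescent labelling and capillary electrophoresis; gain of signal fitted relative to DMSO baseline.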
Sequence of Nuclear receptor subfamily 4 group A member 2 (Homo sapiens) (P43354 whole entry, looked up, the tested form may be a part): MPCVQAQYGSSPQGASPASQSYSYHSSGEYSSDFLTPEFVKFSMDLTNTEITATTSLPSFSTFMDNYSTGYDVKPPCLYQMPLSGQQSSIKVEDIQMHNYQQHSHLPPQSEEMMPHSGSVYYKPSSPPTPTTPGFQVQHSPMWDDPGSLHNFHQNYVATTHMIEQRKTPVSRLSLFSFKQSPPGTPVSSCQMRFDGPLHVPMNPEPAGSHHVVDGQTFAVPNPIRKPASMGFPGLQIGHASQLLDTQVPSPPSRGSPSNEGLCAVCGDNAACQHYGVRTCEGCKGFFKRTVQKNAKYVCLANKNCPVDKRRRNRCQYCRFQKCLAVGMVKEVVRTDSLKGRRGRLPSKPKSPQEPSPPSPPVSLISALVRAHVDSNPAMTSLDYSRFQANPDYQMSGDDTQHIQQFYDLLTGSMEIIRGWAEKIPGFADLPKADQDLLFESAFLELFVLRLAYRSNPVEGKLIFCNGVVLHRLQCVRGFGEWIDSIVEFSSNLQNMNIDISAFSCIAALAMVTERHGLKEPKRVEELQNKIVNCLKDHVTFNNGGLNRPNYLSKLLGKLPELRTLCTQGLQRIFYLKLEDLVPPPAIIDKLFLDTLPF

The target of assay [4] is Transcriptional activator Myb (Homo sapiens) (UniProt P10242). The assay can be described thus: ATG_Myb_CIS: Attagene CIS-FACTORIAL HepG2 Assay for human Myeloblastosis (Myb) Proto-Oncogene Transcription Factor (AID 2282986). As to conditions: HepG2 Attagene CIS-FACTORIAL Myb reporter transcription; actives raise or lower the signal. The gist of the method: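 Transiently transfected HepG2 cells carrying a multiplexed cis-promoter reporter set report endogenous Myb activity after 24 h compound exposure. Reporter mRNA is read by RT-PCR with capillary electrophoresis of fluorescent products, fitted bidirectionally against DMSO.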
Sequence of Transcriptional activator Myb (Homo sapiens) (P10242 whole entry, looked up): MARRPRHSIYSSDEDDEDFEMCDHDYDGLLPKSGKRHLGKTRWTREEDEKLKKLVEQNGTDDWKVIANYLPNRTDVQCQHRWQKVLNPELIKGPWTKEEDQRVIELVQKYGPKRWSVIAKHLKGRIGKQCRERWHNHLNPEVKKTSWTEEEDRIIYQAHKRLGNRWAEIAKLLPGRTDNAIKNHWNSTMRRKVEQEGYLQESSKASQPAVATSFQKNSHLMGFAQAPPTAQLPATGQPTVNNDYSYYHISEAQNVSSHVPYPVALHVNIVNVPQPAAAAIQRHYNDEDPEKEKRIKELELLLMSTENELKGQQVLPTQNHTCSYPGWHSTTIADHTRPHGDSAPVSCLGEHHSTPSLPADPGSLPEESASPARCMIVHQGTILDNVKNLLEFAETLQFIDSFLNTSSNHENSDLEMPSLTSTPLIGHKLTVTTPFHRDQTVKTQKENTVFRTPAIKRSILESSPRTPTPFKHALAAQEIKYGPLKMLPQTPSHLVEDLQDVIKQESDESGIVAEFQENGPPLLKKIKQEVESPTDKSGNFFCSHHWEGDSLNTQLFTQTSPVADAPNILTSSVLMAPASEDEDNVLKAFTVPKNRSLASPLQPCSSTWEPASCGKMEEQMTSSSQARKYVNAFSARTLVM

Assay [5] in a line: ATG_NFI_CIS: Attagene CIS-FACTORIAL HepG2 Assay for human Nuclear Factor I (NFI) (AID 2282989). As to conditions: HepG2 cis-regulatory reporter, NFI response element transcription; actives raise or lower the signal. Put shortly: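 Reporter transcripts were measured by RT-PCR with fluorescent primer extension and capillary electrophoresis 24 h post-treatment. HepG2 cells carried transiently transfected cis-regulated reporter constructs reporting endogenous factor activity; gain or loss fitted against DMSO baseline.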

The target in assay [6] is Myc proto-oncogene protein (Homo sapiens) (UniProt P01106). Briefly: ATG_Myc_CIS: Attagene CIS-FACTORIAL HepG2 Assay for human Myelocytomatosis (Myc) Proto-Oncogene Transcription Factor (AID 2282990). As to conditions: HepG2, Attagene cis-reporter transcription factor activity; actives raise or lower the signal. The gist of the method:
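DMSO-normalised, bidirectionally fitted reporter mRNA signal. HepG2 cells transfected with cis reporter constructs, treated 24 h; transcripts detected by RT-PCR, 6-FAM primer extension and CE.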

A short description of assay [7]: ATG_NF_kB_CIS: Attagene CIS-FACTORIAL HepG2 Assay for human Nuclear Factor Kappa B (NF-kB) (AID 2282991). As to conditions: HepG2 Attagene cis-factorial NF-kB reporter mRNA; actives raise or lower the signal. The gist of the method:
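HepG2 cells transfected with cis-promoter-driven reporter units, so endogenous transcription factor activity is measured. Reporter mRNA quantified 24 h after dosing by RT-PCR and capillary electrophoresis, with bidirectional fitting against DMSO.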

The nature of assay [8]: ATG_NRF2_ARE_CIS: Attagene CIS-FACTORIAL HepG2 Assay for human Nuclear Factor Erythroid 2 Related Factor 2 (NFR2) response to Antioxidant Response Elements (ARE) (AID 2282992).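 For AC50: reporter mRNA level measured by RT-PCR and capillary electrophoresis fluorescence.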 As to conditions: HepG2 Attagene ARE/NRF2 reporter, transcription factor activity; actives raise or lower the signal. Put shortly: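 Transient MRTU transfection of HepG2; 24 h compound exposure; TriZol RNA, RT with oligo(dT), PCR, 6-FAM primer extension, HpaI cut, CE. Bidirectional fit vs DMSO.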

The nature of assay [9]: ATG_Oct_MLP_CIS: Attagene CIS-FACTORIAL HepG2 Assay for human Octamer-Binding Transcription Factor (Oct) (AID 2282993). As to conditions: HepG2 Attagene cis-factorial Oct reporter, mRNA; actives raise or lower the signal. Put shortly: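 Readout is reporter transcript level from RT-PCR with fluorescent primer extension and capillary electrophoresis, fitted in both directions against DMSO. Transfected HepG2 reporter units report endogenous factor activity after 24 h dosing.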

The nature of assay [10]: BSK_3C_TissueFactor: BioMAP Diversity Plus: 3C Assay for Tissue Factor Biomarker Activity (AID 2282997). As to conditions: BioMAP 3C HUVEC, tissue factor biomarker readout; actives raise or lower the signal. The gist of the method:
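Primary human umbilical vein endothelial cells in the 3C system were exposed to test chemical for 24 h, then Tissue Factor measured by ELISA. Activity was fitted bidirectionally against DMSO as negative control and baseline.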

Assay [11] in a line: BSK_3C_uPAR: BioMAP Diversity Plus: 3C Assay for Urokinase-type plasminogen activator receptor (uPAR) Biomarker Activity (AID 2282998). As to conditions: BioMAP 3C HUVEC, uPAR biomarker ELISA; actives raise or lower the signal. Put shortly: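 Cell-surface uPAR on HUVEC (3C system) read by ELISA at 24 h post-treatment, with DMSO as baseline and fitting in both directions. Parallel cultures stained with SRB to flag overt cytotoxicity.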
(In general: An ELISA detects its analyte on a solid surface through an enzyme-linked reagent.)

For assay [12], the target named is Glucocorticoid receptor (Homo sapiens) (UniProt P04150). Briefly: ATG_GR_TRANS: Attagene TRANS-FACTORIAL HepG2 Assay for human Glucocorticoid Receptor (GR) (AID 2282978; active = hit-call score of the fitted dose curve at least 0.9, where 1 is the maximum;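 note: activators score as hits since higher reporter transcript over DMSO is fitted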). As to conditions: HepG2 Attagene TRANS GR reporter, mRNA transcription. The gist of the method: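 HepG2 cells transiently transfected with GAL4-UAS reporter units and exogenous GR-Gal4 chimera, dosed 24 h. Reporter mRNA by RT-PCR, FAM labeling, HpaI digest and capillary electrophoresis; gain-of-signal fit versus DMSO.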
Sequence of Glucocorticoid receptor (Homo sapiens) (P04150 whole entry, looked up, the tested form may be a part): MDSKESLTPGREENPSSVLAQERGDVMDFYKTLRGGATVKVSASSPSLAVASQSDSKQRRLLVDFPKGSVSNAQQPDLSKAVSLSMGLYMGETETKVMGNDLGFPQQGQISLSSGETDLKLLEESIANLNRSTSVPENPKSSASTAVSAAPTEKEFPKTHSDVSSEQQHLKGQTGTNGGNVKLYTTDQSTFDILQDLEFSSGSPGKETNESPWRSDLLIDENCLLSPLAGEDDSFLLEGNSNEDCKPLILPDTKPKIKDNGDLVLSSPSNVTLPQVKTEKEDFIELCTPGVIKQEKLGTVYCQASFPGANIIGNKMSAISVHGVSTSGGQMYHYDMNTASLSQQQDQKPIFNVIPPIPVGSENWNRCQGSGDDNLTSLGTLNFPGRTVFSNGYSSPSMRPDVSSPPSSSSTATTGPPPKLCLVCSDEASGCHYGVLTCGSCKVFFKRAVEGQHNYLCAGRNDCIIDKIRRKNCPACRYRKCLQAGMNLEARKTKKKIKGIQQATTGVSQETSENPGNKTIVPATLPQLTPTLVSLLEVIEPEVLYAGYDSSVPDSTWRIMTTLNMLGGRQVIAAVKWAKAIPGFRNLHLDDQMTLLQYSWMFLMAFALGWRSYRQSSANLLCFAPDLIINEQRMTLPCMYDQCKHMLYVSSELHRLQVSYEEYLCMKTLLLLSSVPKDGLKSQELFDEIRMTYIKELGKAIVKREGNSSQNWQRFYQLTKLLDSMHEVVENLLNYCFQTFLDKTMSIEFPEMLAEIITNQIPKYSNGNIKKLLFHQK

In assay [13] the target is Oxysterols receptor LXR-alpha (Homo sapiens) (UniProt Q13133). Briefly: ATG_LXRa_TRANS: Attagene TRANS-FACTORIAL HepG2 Assay for human Liver X Receptor alpha (LXRa) (AID 2282980; active = hit-call score of the fitted dose curve at least 0.9, where 1 is the maximum). As to conditions: HepG2 Attagene TRANS reporter, LXRa transactivation. The gist of the method:
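HepG2 cells were transiently transfected with multiplexed reporter units driven by chimeric LXRa–GAL4 fusion proteins, then dosed for 24 h. Reporter mRNA was quantified by RT-PCR, fluorescent labelling and capillary electrophoresis; gain of signal fitted against DMSO baseline.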

The target of assay [14] is Hepatocyte nuclear factor 4-alpha (Homo sapiens) (UniProt P41235). The assay can be described thus: ATG_HNF4a_TRANS: Attagene TRANS-FACTORIAL HepG2 Assay for human Hepatocyte Nuclear Factor 4 alpha (HNF4a) (AID 2282982; active = hit-call score of the fitted dose curve at least 0.9, where 1 is the maximum). As to conditions: HepG2 HNF4a transactivation reporter, mRNA readout. Put shortly: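 HepG2 cells transiently transfected with multiplexed GAL4-UAS reporter units responsive to chimeric NR-GAL4 proteins; compound exposure 24 h. Reporter mRNA quantified by RT-PCR, 6-FAM labelling, HpaI digestion and capillary electrophoresis; gain of signal versus DMSO baseline.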
Sequence of Hepatocyte nuclear factor 4-alpha (Homo sapiens) (P41235 whole entry, looked up, the tested form may be a part): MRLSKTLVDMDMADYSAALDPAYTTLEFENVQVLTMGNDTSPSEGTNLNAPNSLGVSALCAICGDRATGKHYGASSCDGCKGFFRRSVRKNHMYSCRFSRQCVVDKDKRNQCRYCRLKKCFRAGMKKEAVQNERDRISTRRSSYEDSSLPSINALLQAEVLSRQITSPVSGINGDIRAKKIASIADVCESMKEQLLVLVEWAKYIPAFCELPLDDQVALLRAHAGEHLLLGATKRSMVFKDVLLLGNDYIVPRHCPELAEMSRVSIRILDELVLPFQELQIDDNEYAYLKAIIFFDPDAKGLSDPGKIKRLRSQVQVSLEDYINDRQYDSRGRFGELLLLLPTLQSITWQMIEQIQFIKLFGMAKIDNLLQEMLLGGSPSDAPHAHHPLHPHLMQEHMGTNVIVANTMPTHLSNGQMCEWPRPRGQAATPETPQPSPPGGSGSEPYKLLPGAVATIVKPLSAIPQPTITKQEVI

Assay [15] in a line: ATG_M_32_TRANS: Attagene TRANS-FACTORIAL HepG2 Assay for M32 Transcription Factor (Internal Marker) (AID 2282984; active = hit-call score of the fitted dose curve at least 0.9, where 1 is the maximum). As to conditions: HepG2 Attagene TRANS M32 internal marker reporter. Put shortly:
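HepG2 cells transiently transfected with multiple GAL4-UAS reporter transcription units, dosed for 24 hours; reporter mRNA quantified by RT-PCR, 6-FAM primer extension, HpaI digestion and capillary electrophoresis. Gain-of-signal fitted versus DMSO baseline; internal background-control marker.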

The target in assay [16] is Nuclear respiratory factor 1 (Homo sapiens) (UniProt Q16656). The assay can be described thus: ATG_NRF1_CIS: Attagene CIS-FACTORIAL HepG2 Assay for human Nuclear Respiratory Factor 1 (NRF1) Orphan Gene (AID 2282987). As to conditions: HepG2 NRF1 cis-element reporter, Attagene multiplex; actives raise or lower the signal. The gist of the method:
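HepG2 cells transiently transfected with multiple cis-regulated reporter units, exposed 24 h. Reporter mRNAs measured by RT-PCR, fluorescent labelling, HpaI digestion and capillary electrophoresis; bidirectional fitting against DMSO.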

In assay [17] the target is Cellular tumor antigen p53 (Homo sapiens) (UniProt P04637). Briefly: ATG_p53_CIS: Attagene CIS-FACTORIAL HepG2 Assay for human p53 Transcription Factor (AID 2282994). As to conditions: HepG2 p53 cis-element reporter, Attagene mRNA; actives raise or lower the signal. Put shortly: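 HepG2, transient MRTU transfection (cis promoter elements, endogenous TFs); 24 h dosing; RNA isolation, RT-PCR, 6-FAM primer extension, HpaI digest, CE fluorescence; bidirectional fit vs DMSO.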
Sequence of Cellular tumor antigen p53 (Homo sapiens) (P04637 whole entry, looked up): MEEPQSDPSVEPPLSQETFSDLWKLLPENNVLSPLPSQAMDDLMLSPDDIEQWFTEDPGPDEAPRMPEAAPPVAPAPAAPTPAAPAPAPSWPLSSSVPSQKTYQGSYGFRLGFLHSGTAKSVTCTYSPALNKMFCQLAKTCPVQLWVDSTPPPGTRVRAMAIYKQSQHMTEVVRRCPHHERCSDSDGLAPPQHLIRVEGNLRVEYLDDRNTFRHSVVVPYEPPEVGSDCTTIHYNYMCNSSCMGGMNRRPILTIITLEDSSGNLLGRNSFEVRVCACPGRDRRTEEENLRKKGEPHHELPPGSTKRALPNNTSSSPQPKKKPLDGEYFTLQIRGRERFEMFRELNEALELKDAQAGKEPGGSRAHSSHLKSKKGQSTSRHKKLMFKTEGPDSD

Assay [18] has as its target Bile acid receptor (Homo sapiens) (UniProt Q96RI1). Briefly: ATG_FXR_TRANS: Attagene TRANS-FACTORIAL HepG2 Assay for Farnesoid X Receptor (FXR) (AID 2282979; active = hit-call score of the fitted dose curve at least 0.9, where 1 is the maximum;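 note: hits raise reporter mRNA above DMSO so AC50 marks FXR activation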). As to conditions: HepG2 Attagene TRANS FXR-GAL4 reporter transcription. Put shortly:
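HepG2 cells transiently transfected with reporter constructs in which a chimeric FXR-GAL4 protein drives a GAL4-UAS reporter; 24 h compound exposure. Reporter mRNA measured by RT-PCR, FAM labelling, HpaI digestion and capillary electrophoresis; gain-of-signal versus DMSO.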

Sequence of Myc proto-oncogene protein (Homo sapiens) (P01106 whole entry, looked up): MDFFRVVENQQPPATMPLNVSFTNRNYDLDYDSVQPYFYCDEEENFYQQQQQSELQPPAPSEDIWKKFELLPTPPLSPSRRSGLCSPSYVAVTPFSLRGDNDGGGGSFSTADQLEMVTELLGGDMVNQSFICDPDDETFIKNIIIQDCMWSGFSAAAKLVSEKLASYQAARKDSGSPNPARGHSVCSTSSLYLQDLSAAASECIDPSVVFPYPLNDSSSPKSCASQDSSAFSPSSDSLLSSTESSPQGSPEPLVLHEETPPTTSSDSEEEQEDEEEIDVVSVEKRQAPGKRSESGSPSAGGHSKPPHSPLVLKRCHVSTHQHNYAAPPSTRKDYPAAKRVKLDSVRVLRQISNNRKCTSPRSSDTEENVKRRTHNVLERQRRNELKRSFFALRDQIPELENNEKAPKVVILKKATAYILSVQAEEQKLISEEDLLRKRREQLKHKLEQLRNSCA
Sequence of Oxysterols receptor LXR-alpha (Homo sapiens) (Q13133 whole entry, looked up, the tested form may be a part): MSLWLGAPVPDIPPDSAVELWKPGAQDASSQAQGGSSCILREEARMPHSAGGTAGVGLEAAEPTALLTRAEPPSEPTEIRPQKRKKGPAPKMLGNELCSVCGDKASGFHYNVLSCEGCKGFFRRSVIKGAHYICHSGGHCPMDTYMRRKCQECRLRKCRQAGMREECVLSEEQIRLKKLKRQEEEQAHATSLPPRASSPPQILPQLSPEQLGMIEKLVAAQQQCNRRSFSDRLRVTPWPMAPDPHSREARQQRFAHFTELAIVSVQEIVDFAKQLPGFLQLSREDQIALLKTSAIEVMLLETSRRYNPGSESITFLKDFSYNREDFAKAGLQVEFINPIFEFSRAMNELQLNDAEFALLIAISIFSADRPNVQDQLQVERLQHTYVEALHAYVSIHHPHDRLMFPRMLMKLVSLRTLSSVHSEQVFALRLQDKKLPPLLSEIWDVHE
Sequence of Nuclear respiratory factor 1 (Homo sapiens) (Q16656 whole entry, looked up): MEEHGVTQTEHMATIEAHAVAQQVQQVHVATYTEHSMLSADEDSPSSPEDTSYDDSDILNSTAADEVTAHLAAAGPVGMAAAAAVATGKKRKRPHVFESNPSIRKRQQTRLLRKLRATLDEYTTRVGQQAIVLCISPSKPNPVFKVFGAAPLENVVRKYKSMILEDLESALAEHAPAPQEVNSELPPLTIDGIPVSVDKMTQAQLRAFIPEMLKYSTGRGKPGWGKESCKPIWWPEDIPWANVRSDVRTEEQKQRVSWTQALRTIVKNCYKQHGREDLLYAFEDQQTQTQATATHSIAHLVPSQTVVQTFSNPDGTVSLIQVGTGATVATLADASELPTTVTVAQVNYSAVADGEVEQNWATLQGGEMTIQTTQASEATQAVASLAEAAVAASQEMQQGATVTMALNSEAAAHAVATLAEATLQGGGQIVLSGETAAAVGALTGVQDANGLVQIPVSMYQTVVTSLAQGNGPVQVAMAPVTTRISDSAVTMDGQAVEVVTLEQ

As usually defined, the AC50 is the midpoint of the concentration-response curve, whichever way the signal moves. Regarding `FC(F)C(F)(F)OCC(Cn1cncn1)c1ccc(Cl)cc1Cl` (stereo not drawn), the compound was called inactive in [1], in assay [2], in [3], in assay [4], in [5] and in assay [6]. Besides, the compound was called inactive in [7] and in assay [10]. In addition, the AC50 in assay [8] is 35.9 µM (active); in [9], 46.5 µM (active); in assay [11] it was 36.7 µM (active).

For the compound `CCNc1nc(Cl)nc(NC(C)(C)C#N)n1`, the compound was called inactive in [12], in assay [13], in assay [1], in [14], in [15] and in assay [3]. Further, the result in assay [4], in [16], in [5], in assay [6], in assay [8] and in assay [9] was inactive. Also, the result in [10] and in assay [11] was inactive.

Consider `S=C1NCCN1`, for which the result in [13], in assay [1], in assay [14], in assay [2], in assay [15] and in [3] was inactive. Moreover, the call in assay [4], in assay [16], in [5], in assay [6], in assay [7] and in [8] was inactive. Besides, the compound was called inactive in assay [9], in assay [17], in [10] and in assay [11].

Regarding `CNC(=O)Oc1cccc2c1OC(C)(C)O2`, the result in assay [18], in assay [13], in assay [1], in assay [2], in assay [15] and in assay [4] was inactive. Besides, the outcome in assay [16], in assay [6], in [7], in assay [10] and in assay [11] was inactive. The figures for the half-maximal activity concentration (AC50) in [5], in assay [8] and in assay [9] were 50 µM (active), 37 µM (active) and 38.5 µM (active), respectively.

For `C#CC(C)(C)NC(=O)c1cc(Cl)cc(Cl)c1`, the compound was classed as inactive in assay [13], in assay [1], in assay [2], in [15], in [3] and in assay [4]. Moreover, the compound was classed as inactive in assay [16], in assay [5], in [6], in assay [7], in assay [17] and in assay [10]. For the same compound, the outcome in [11] was inactive. The results for the concentration at half-maximal activity (AC50) in assay [8] and in assay [9] were 22 µM (active) and 30.6 µM (active), respectively.

With `CCCSP(=O)(OCC)Oc1ccc(Br)cc1Cl` (stereo not drawn), the outcome in [18], in assay [13], in assay [1], in assay [2], in [15] and in assay [3] was inactive. In addition, the compound was classed as inactive in assay [4], in assay [16], in assay [5], in assay [6], in [7] and in [17]. Further, the result in assay [10] and in [11] was inactive. The AC50 in [8] was 2.73 µM (active); in [9], 2.03 µM (active).

`CON=C(C(=O)OC)c1ccccc1CON=C(C)c1cccc(C(F)(F)F)c1`: the outcome in [13], in [1], in [14], in [15], in [4] and in [5] was inactive. Besides, the compound was classed as inactive in [6], in assay [10] and in assay [11]. The half-maximal activity concentration (AC50) in assay [7] was 73.1 µM (active); in assay [8], 15.7 µM (active); in assay [9] it was 13.5 µM (active).

As to `CC(Oc1cccc(Cl)c1)C(=O)O` (stereo not drawn), the compound was called inactive in [12], in assay [1], in assay [15], in assay [3], in [4] and in assay [5]. Besides, the result in assay [6], in [8], in [9], in assay [10] and in [11] was inactive.

In the case of `CC(C1CC1)C(O)(Cn1cncn1)c1ccc(Cl)cc1` (stereo not drawn), the compound was called inactive in assay [13], in assay [1], in assay [15], in [3], in assay [4] and in assay [16]. Further, the result in [5], in [6], in assay [7], in assay [8], in assay [9] and in [17] was inactive. For the same compound, the outcome in [10] and in assay [11] was inactive.
